# This is one part of a sample in which hits are shown more often than they occur.
# TDP1 cell noCPT = qHTS for Inhibitors of human tyrosyl-DNA phosphodiesterase 1 (TDP1): qHTS in cells in absence of CPT | Potency, µM (top dose mostly 46.2 µM), without a hit: at the highest dose activity change, negative = growth inhibition, actives largely listed as inhibitors | AID 686978, 2013 | actives 15% (n = 420,000) | DT40 Tdp1-/- hTDP1 cells, no CPT, ATP luminescence, 48 h; also: potency is read from the fitted curve at half-maximal effect; nearly all actives have a fitted effect of over 55% in size
#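 A cellular qHTS used chicken DT40 cells lacking endogenous Tdp1 but carrying stably transfected human TDP1. Compounds were applied without camptothecin, and cell growth kinetics were judged by ATP-dependent luminescence after ≥48 hr.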
# ALOX12 inh = inhibitors of human 12S-lipoxygenase ALOX12; P18054; Potency, µM (doses to about 108 µM), for the others: at the top dose activity change, negative = inhibition, hits mostly inhibitors; actives 1.1% (n = 580,000); AID 1671190; purified 12hLO, xylenol orange hydroperoxide absorbance; also: potency is read from the fitted curve at half-maximal effect
# Target sequence (P18054 whole entry, looked up): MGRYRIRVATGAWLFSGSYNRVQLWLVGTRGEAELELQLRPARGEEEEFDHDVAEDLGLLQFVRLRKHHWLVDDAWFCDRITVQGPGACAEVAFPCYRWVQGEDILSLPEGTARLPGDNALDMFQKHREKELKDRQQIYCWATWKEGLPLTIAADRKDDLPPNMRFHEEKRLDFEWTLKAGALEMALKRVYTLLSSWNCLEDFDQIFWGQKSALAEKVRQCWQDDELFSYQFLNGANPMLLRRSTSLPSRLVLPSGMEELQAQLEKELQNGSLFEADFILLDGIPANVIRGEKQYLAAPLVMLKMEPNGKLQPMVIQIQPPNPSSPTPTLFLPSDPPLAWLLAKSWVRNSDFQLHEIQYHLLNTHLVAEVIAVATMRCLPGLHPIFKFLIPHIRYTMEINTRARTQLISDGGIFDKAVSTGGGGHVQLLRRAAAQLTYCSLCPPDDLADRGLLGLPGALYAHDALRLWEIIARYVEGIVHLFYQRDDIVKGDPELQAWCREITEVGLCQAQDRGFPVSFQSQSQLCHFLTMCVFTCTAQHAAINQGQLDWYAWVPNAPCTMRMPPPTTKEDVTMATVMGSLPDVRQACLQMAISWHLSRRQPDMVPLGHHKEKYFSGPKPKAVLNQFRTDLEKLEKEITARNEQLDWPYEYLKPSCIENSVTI
#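 Hydroperoxide product was detected by ferrous iron/xylenol orange as the 573 to 405 nm absorbance ratio. Arachidonic acid at 40 uM (final) was turned over for 30 min at room temperature by 150 nM human 12hLO, pH 7.0 Hepes buffer, after 15 min compound preincubation.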
# TDP1 cell CPT = DT40-hTDP1 cell growth loss with CPT | chicken DT40 Tdp1-/-;hTDP1 cells + 20 nM CPT, ATP luminescence, 48 h | actives 12% (n = 420,000) | Potency, µM (series often up to 46.2 µM), inactives show top-dose activity change, negative = growth inhibition, usual class: inhibitors; also: potency is read from the fitted curve at half-maximal effect; nearly all actives have a fitted effect of over 55% in size
#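 Chicken DT40 Tdp1-/- cells stably complemented with human TDP1 were seeded at 400 cells/well in medium containing 20 nM camptothecin, exposed to pin-transferred compounds, and grown at 37 °C for at least 48 hr. Viability was read as ATP luminescence.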
# IL1B secr inh = inflammasome signaling inhibition, IL-1 beta readout. actives 4.7% (n = 360,000). activity change, % at 57.5 µM. THP-1 LPS/ATP IL-1B secretion, AlphaLISA, 16 h; stronger effect = lower value; in the data active = activity change below about -50%; inconclusive = mostly about -30% to -49%
#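 Secreted IL-1B measured by AlphaLISA bead assay after 16 h compound exposure of THP-1 cells; compounds (final up to 57.5 uM) added 1 h before LPS (250 ng/mL) and ATP (1.25 mM) stimulation; lower signal means less secretion.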
# HT1080 IDH1KD tx = toxicity to HT-1080 IDH1 knockdown cells (counter line) | HT-1080 IDH1 knockdown viability, ATP luminescence, 48 h | Potency, µM (top dose mostly 46.1 µM), for inactives: at the highest dose activity, negative = toxicity, usual class: cytotoxic | actives 2% (n = 360,000);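 also: potency is read from the fitted curve at half-maximal effect; 0% = DMSO wells and -100% = cell-free medium wells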
#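 After a 2 h attachment period, IDH1KD HT-1080 cells took pin-transferred compound for 48 h at 37 °C; ATP-based luminescence after 10 min room-temperature reagent incubation reported viability.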
# HT1080-NT tox = kills 2HG-producing HT-1080-NT fibrosarcoma cells | HT-1080-NT fibrosarcoma viability, CellTiter-Glo ATP luminescence, 48 h | Potency, µM (series often up to 46.1 µM), for the others: at the highest dose activity, negative = less viability, hits mostly cytotoxic | actives 1.6% (n = 360,000);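 also: NT is the 2HG producing partner of a matched IDH1 knockdown line; potency is read from the fitted curve at half-maximal effect; 0% = DMSO-treated cells and -100% = media-only wells without cells; nearly all actives have a fitted effect of over 55% in size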
#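 Fibrosarcoma NT cells, 750 per well in 5% FBS RPMI, were exposed to compound for 48 hours. Viability: CellTiter-Glo luminescence.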
# * hit, by the source's call; i = inactive; ? = inconclusive; · = not tested or not shown; [ ] = dose if it differs, or a comment. Unless noted, calls follow the shape of the dose curve; as a rule, active = well fitted curve in the direction sought with a large enough effect; inconclusive = small, poorly fitted or top-dose-only effect, or another doubt; inactive = no such curve, though single readings can be large; an effect the other way counts as inactive or inconclusive. Unless noted, % is scaled to controls: 0 for no effect and ±100 for the full control effect.
SMILES,TDP1 cell noCPT,ALOX12 inh,TDP1 cell CPT,IL1B secr inh,HT1080 IDH1KD tx,HT1080-NT tox
CCOC(=O)Cn1c(=O)c2c(nc(N3CCCCC3)n2Cc2ccccc2)n(C)c1=O,15µM*,0%,21µM*,-1,-6%,-27%
Cc1cccc(C(=O)Nc2c(NC3CCCC3)c3ccccc3oc2=O)c1,·,-3%,·,·,·,·
Brc1ccc(CNCCCSc2ncccn2)cc1,16µM*,?,15µM*,-1,-13%,-13%
Cc1cccc(N2CCN(C(=O)c3cc4c(=O)n(C)c5ccccc5c4n3C)CC2)c1C,16µM*,227%,?,23,3%,-8%
O=C(N/N=C/c1cccnc1)c1cc(-c2ccccc2Cl)nc2ccccc12,4.6µM*,99%,?,i,5%,-5%
COc1ccc(CNCc2ccc3c(c2)OCO3)cc1Br,16µM*,?,?,-23,-2%,2%
CCCCN(C)C(=O)c1ccc(Nc2nc(C(N)Cc3ccccc3)cs2)nc1 (stereo unspecified),15µM*,26%,23µM*,-7,-27%,23µM*
Cc1ccc2nc(NC(=O)c3nn(C(C)C)c(=O)c4ccccc34)sc2c1,·,4%,·,·,·,·
O=C(OCn1ncc(Br)c(Br)c1=O)c1ccc(F)cc1,1µM*,·,1µM*,-97*,12µM*,21µM*
O=C(CN1CCN(Cc2ccccc2Cl)CC1)N=Nc1c(O)[nH]c2ccccc12,?,16%,?,21,-11%,0%
COC(=O)C(C)OC(=O)c1c[nH]c2cc(Br)c(Br)cc12 (stereo unspecified),·,-27%,·,·,·,·
Cn1ccc(C(=O)N2CCC(c3nnc4n3C(C(=O)NCc3ccc(F)cc3)CC4)CC2)n1 (stereo unspecified),·,4%[6.33 µM],·,·,·,·
CC1CCN(CCOCCSc2ccc(Cl)cc2)CC1,18µM*,?,?,-12,-29%,?
Cc1c(O)nc2ccccn2c1=O,-9%,460%,-27%,-65*,5%,12%
CCN(CC(=O)Nc1ccccc1OC)C(=O)c1cccc(-n2cccc2)c1,-6%,-41%,-17%,-9,-7%,0%
COc1cccc(NC(=O)CSC2=Nc3ccccc3C3=NC(CCC(=O)NCc4ccco4)C(=O)N23)c1 (stereo unspecified),?,-14%,?,·,·,·
O=C1CC(c2ccccc2)=NN1c1ccccc1,15µM*,-13%,?,-82*,-34%,?
Cc1cccc(-c2noc(-c3ccccc3NC(=O)C3CC(=O)N(c4ccccc4C)C3)n2)c1 (stereo unspecified),15µM*,-4%,23µM*,·,·,·
Cc1nccn1CCCC(=O)N1CCC2(CC1)CNC(C(=O)O)C2 (stereo unspecified),·,68%,·,·,·,·
O=C(Cn1c(=O)[nH]c2ccccc2c1=O)N1CCCCCC1,·,15%,·,·,·,·
Fc1ccc(-c2noc(-c3ccc[nH]3)n2)cc1,·,8%,·,·,·,·
O=C(Nc1ccc(NC(=O)c2ccc3c(c2)OCCO3)cc1)c1ccccc1,-4%,14%,?,30,?,16µM*
O=C(NCC1(c2ccccc2)CCCC1)c1ccco1,15µM*,-29%,-65%,-4,18%,25%
Cc1cc(Br)ccc1NC(=O)Cn1nc2c(cc1=O)CCCCC2,·,81%,·,·,·,·
CCn1c(SCC(=O)Nc2ccc(NC(=O)c3ccco3)cc2)nnc1-c1cccs1,-11%,0%,-26%,-16,-16%,?
SMILES,TDP1 cell noCPT,ALOX12 inh,TDP1 cell CPT,IL1B secr inh,HT1080 IDH1KD tx,HT1080-NT tox
COc1ccc(NC2CCCN(C(=O)C(C)(C)c3ccccc3)C2)cc1 (stereo unspecified),·,-2%,·,·,·,·
CN(C(=O)c1ccc(NC(=O)Cc2cccc(NC(=O)C3CCCN(C(=O)CCc4ccccc4)C3)c2)cc1)C1CC1 (stereo unspecified),?,0%,?,8,-6%,0%
Cc1nn(C)c(C)c1CCCN(C)C(=O)c1ccc2c(c1)C(O)CCCCCN2C (stereo unspecified),·,76%,·,·,·,·
COc1ccc2nc(C[C@@H]3C[C@@H](C(C)C)[C@H](CNCc4ccccn4)C=C3C)[nH]c2c1,·,36%[176 µM],·,·,·,·
NC(=O)C1(N2CCCCC2)CCN(Cc2ccc(Br)cc2)CC1,16µM*,36%,?,10,-2%,9%
Cc1noc(C)c1COc1ccc(C(=O)Nc2ccccc2)cc1,-17%,6%,-17%,5,-16%,0%
O=C1NC2(CCCN(Cc3ccc(C(F)(F)F)cc3)C2)COc2ccccc21 (stereo unspecified),·,64%,·,·,·,·
CN(Cc1ccccc1NS(=O)(=O)c1ccc(Cl)cc1)C1CCCCC1,-29%,-11%,?,10,-3%,5%
C=C(C)CN(CC)c1nc(N)c2c(N)nc3c(c2c1C#N)CC(=O)N3C12CC3CC(CC(C3)C1)C2,3.3µM*,?,3.3µM*,-60*,-19%,-29%
CC(C)(C)c1[nH]c2ccccc2c1C=O,·,59%,·,·,·,·
Cc1cnc(C)c(Nc2nc(C(N)Cc3ccccc3)cs2)n1 (stereo unspecified),?,-3%,?,-18,?,?
COc1ccc(CCNC(=O)c2ccc(Br)o2)cc1Br,?,?,23µM*,-12,3%,9%
COc1cc(NC(=O)Cn2nc3ccc(SC4CCCCC4)nn3c2=O)cc(OC)c1OC,·,13%,·,·,·,·
Cc1ccc(-n2sc3ccccc3c2=O)cc1S(=O)(=O)N1CCCCC1,2.9µM*,0.089µM*,2.3µM*,-106*,?,?
COc1ccc(C(=O)C2CCCN(C(=O)c3ccc4cc[nH]c4c3)C2)c(C)c1 (stereo unspecified),?,12%,16µM*,18,-5%,-1%

# Bioassay records (PubChem)
